TRAIL sens C8 – caspase-8 TRAIL sensitization. NB7+C8 cells + TRAIL, ATPlite viability luminescence. inhibition (viability loss, TRAIL sensitization), % at 10 µM. actives 1% (n = 360,000). AID 624354;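 active means compounds causing at least 50% loss of cell viability in the single-dose screen, relative to plate controls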
Peg3 prom inh – reduces Peg3 promoter-driven luciferase expression in HeLa; HeLa PEG-Prom luciferase reporter, luminescence, overnight; inhibition, % at 20 µM; AID 588405; actives 1.7% (n = 360,000);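 active means inhibition of at least 50% at 20 µM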
PPC-1+TRAIL kill – compounds killing PPC-1 cancer cells with TRAIL present (potentiator screen, no TRAIL-free arm). PPC-1 cells + TRAIL, ATPLite viability luminescence. cell killing (% activity), % at 4 µM or 5 µM. actives 0.41% (n = 220,000). AID 1443;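 active means cell killing above 50% in the first pass at 4 µM, then a duplicate retest at 5 µM averaging 50% or more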;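 further: plate controls were cells with TRAIL plus DMSO for no effect and medium-only wells lacking cells for full effect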
CF NFkB inh – blocks PAF-induced NF-kB reporter in cystic fibrosis cells; inhibition, % at 5 µM; actives 0.86% (n = 360,000); KKLEB NF-kB-GFP reporter, GFP fluorescence overnight;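 active means at least 50% inhibition at 5 µM, scaled per plate between neutral and stimulator controls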;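 further: PAF is a Pseudomonas aeruginosa culture filtrate used as stimulus; plate controls were PAF-stimulated DMSO wells for no effect and unstimulated DMSO wells for full effect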
HIF-2a inh – HIF-2a inhibition | actives 0.72% (n = 360,000) | inhibition, % at 18.8 µM | 786-0 RCC cells HIF-2a reporter, luciferase luminescence, overnight;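 active means inhibition of the luminescence signal of 40% or more relative to plate controls, in a single-dose primary screen at 18.75 µM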
KKLEB tox – reduces viability of KKLEB cystic fibrosis airway cells; KKLEB CF airway cells viability, ATPlite luminescence, overnight; hits give low values; cells stimulated with P. aeruginosa culture filtrate; activity change (cytotoxicity), % at 5 µM; actives 0.36% (n = 360,000); AID 602141;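 active means corrected activity change at or below -50% at 5 µM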
Active calls of the source: *; nt = no result given. Sampled rows, rich in hits. Any-hit rate of the full collection: about 3.1%.

SMILES	TRAIL sens C8	Peg3 prom inh	PPC-1+TRAIL kill	CF NFkB inh	HIF-2a inh	KKLEB tox
COc1ccc(OC)c2[nH]c(C(=O)N/N=C/c3ccccc3O)cc12	30	63*	nt	-2	3	-20
CCOc1cc(CN2CCC(n3nccc3NC(=O)C3CC3)CC2)ccc1O	-4	7	nt	-5	6	-3
O=C(N/N=C/c1ccc([N+](=O)[O-])o1)c1cc(-c2ccc(-c3ccccc3)cc2)nc2ccccc12	87*	-167	80*	25	-142	-36
Oc1c(CN2CCCCC2)cc(COCc2ccccc2)c2cccnc12	56*	76*	15	13	-10	-6
CCN1C[C@@H]2[C@@H]3C(=O)N(C)C(=O)[C@@H]3[C@](Cc3ccccc3)(C1=O)N2C(=O)c1ccc(Br)cc1	10	2	nt	4	4	3
O=S1(=O)CC(c2ccccc2)=NN=C(c2ccccc2)C1	75*	-257	nt	-31	-151	-41
CCOC(=O)C1=C(c2ccccc2)NC(N)=NC1c1ccc(OCc2ccc(C(=O)OC)cc2)cc1 (stereo not drawn)	2	104*	-1	24	-3	-34
O=C(O)c1ccccc1N/N=C\c1ccnc2ccccc12	65*	-8	44	2	17	-6
S=C(NCCCCN(Cc1ccc(Cl)cc1)c1ccc(Br)cn1)NCCCc1cnc[nH]1	21	96*	nt	14	-14	-16
CCOC(=O)C1CCN(C(=O)c2c(C)oc3c2C(=O)c2ccccc2C3=O)CC1	52*	16	28	62*	15	-7
c1cnc2c(-c3ccc4nccn4c3)cccc2c1	-30	10	nt	-4	17	-7
COc1cc(Cl)c(NC2=CC(=O)C(=O)c3ccccc32)c(OC)c1	87*	16	nt	83*	37	-44
Cc1cc(C(C)(C)C)cc(C)c1Cn1c2[n+](c3ccc(C(F)(F)F)cc31)CCCCC2	41	56*	48	22	23	-21
C#CCNC(=O)C[C@@H]1C[C@@]2(C(=O)OCC)CCCC=C2N(CCCCCCCC)C1=O	5	nt	nt	nt	7	nt
COC(=O)[C@@]12C[C@@H](CC(=O)NCCC(C)C)C(=O)N(Cc3cccc4ccccc34)C1=CCC(C)(C)C2	4	nt	nt	nt	-42	nt
Cc1ccc(C(=O)Nc2c(C)n(C)n(-c3ccccc3)c2=O)cc1	-11	7	14	-6	22	13
CCOC(=O)c1cccc(NC(=O)CC2Oc3ccccc3NC2=O)c1 (stereo not drawn)	-5	21	nt	-6	13	-12
CC1CCN(c2nc(-c3cccnc3)nc3scc(-c4ccccc4)c23)CC1	12	-2	6	19	-28	-7
COc1ccccc1/C=C1\SC(=S)N(CCC(=O)NNC(=O)c2ccccc2OC)C1=O	0	9	nt	-10	44*	0
COc1cc(NC(=O)c2cc3ccccc3cc2O)c(OC)cc1Cl	45	-7	10	50*	-82	-55*
O=C(O)COc1ccc(C=C2SC(=S)N(c3ccccc3)C2=O)cc1	-5	-33	nt	-4	43*	2
CC(C)C(=O)NC(c1ccco1)c1ccc2cccnc2c1O (stereo not drawn)	19	53*	-1	-6	4	-2
COc1ccc(-c2cn[nH]c2N)c(OC)c1	-13	11	8	64*	9	-20
Cc1cc(N/N=C/c2ccc(F)cc2)nc(-n2nc(C)cc2C)n1	6	4	8	-17	-14	8
CC(C)Oc1ccc(F)cc1-c1cc(C(=O)NCc2ccc(F)cc2)[nH]n1	-6	20	nt	-22	16	-14
SMILES	TRAIL sens C8	Peg3 prom inh	PPC-1+TRAIL kill	CF NFkB inh	HIF-2a inh	KKLEB tox
O=C(CCCCCCCC(=O)N1CCCC1)N1CCCC1	10	0	nt	-2	1	-4
COc1ccc(NC(=O)C2CC(=O)N(c3ccccc3Cl)C2)c(OC)c1 (stereo not drawn)	-7	9	nt	7	0	-6
c1ccc(-c2cnc(-c3ccccc3)nc2)cc1	75*	-135	-2	-8	-298	-16
N=c1c2c(-c3ccccc3)c(-c3ccccc3)n(Cc3ccco3)c2ncn1CCO	-3	93*	29	9	37	-17
COc1ccc(OCC(O)Cn2c(=N)n(Cc3ccccc3)c3ccccc32)cc1 (stereo not drawn)	10	46	43	5	3	-19
CN(C(=O)c1cccc(S(=O)(=O)N2CCOCC2)c1)c1c(N)n(Cc2ccccc2)c(=O)[nH]c1=O	-8	15	nt	-2	8	-10
COC(=O)[C@]12CCCCC=C1N(Cc1cccc3ccccc13)C(=O)[C@H](CC(=O)NCCc1ccccc1OC)C2	1	nt	nt	nt	-17	nt
CC1(C(=O)NS(=O)(=O)c2ccccc2C(F)(F)F)CCN1C(=O)c1cccc(F)c1 (stereo not drawn)	-1	-6	nt	0	10	9
Cn1nnnc1SC1CC(=O)N(c2ccccc2)C1=O (stereo not drawn)	-6	14	20	1	15	-9
Cc1cc(C)c2nc(NC(=O)CN3C(=O)NC4(CCCC4)C3=O)sc2c1	-5	-34	nt	12	-23	-14
COc1ccc2nc3cc(Cl)ccc3c(Nc3cc(C(C)C)c(O)cc3C)c2c1	27	105*	15	38	-4	-56*
NC(Cc1ccc(F)cc1)c1csc(Nc2ccc(C(=O)c3ccccc3)cc2)n1 (stereo not drawn)	42	91*	nt	41	-7	-38
CCOC(=O)c1c(CN2CCNCC2)nc2ccc(Cl)cc2c1-c1ccccc1	40	106*	nt	44	-43	1
O=C(Nc1ccc(NC(=O)C2CCCCC2)cn1)c1ccco1	70*	-7	58*	17	15	4
COc1ccc(-n2nnnc2C2(C)CCC(=O)N2Cc2ccccc2)cc1 (stereo not drawn)	1	nt	nt	nt	-4	nt
Clc1ccc(OCc2nc(-c3ccccn3)no2)c(Br)c1	52*	-161	45	-25	-56	-32
CCCCOCCCNC(=O)C[C@@H]1C[C@@]2(C(=O)OC)CC(C)(C)CC=C2N(Cc2ccc3c(c2)OCO3)C1=O	-16	nt	nt	nt	12	nt
C=CCOc1ccc2nc(NC(=O)OC)[nH]c2c1	8	-72	7	34	-50	-32

Bioassay records deposited in PubChem by Sanford-Burnham Center for Chemical Genomics.
